Laboratory results published in PubChem BioAssay (Tox21).
Unmarked numbers belong to inactive results. Results filed as inconclusive are left out. Where a call stands in place of a potency, no number is given. The source made the active and inactive calls. The call rests on the fitted dose curve.

Legend:
[1] = biological target: Acetylcholinesterase (Homo sapiens) (UniProt P22303); experiment: Acetylcholinesterase (AChE) small molecule antagonists: colormetric cell-based qHTS assay (AID 1347395); conditions: SH-SY5Y cells AChE activity, colorimetric (Ellman); series mostly up to 115 µM; further: nearly all actives have a fitted effect of over 30% in size; further: potency means the concentration at half of the fitted maximal effect
Summary of the method: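 Cells (SH-SY5Y, 2,000 per well) are seeded and left overnight at 37 C. Compound is added for 30 min, then DTNB and acetylthiocholine for a further 90 min at 37 C before absorbance-based thiocholine detection.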

[2] = biological target: Acetylcholinesterase (Homo sapiens) (UniProt P22303); experiment: Acetylcholinesterase (AChE) small molecule antagonists: enzyme-based qHTS assay (AID 1347397); conditions: Potency: AChE enzyme activity inhibition; outcome: AChE enzyme activity inhibition; series mostly up to 115 µM; further: nearly all actives have a fitted effect of over 55% in size; further: potency means the concentration at half of the fitted maximal effect
Summary of the method: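 Recombinant human AChE (50 mU/mL) preincubated with compound 30 min at room temperature; acetylthiocholine plus DTNB then added, and thiocholine formation read colorimetrically after 10 min at room temperature. DMSO served as vehicle control.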

[3] = biological target: Acetylcholinesterase (Homo sapiens) (UniProt P22303); experiment: Acetylcholinesterase (AChE) small molecule antagonists: fluorescence cell-based qHTS assay (AID 1347398); conditions: SH-SY5Y cells; Potency: AChE activity; outcome: AChE activity; series mostly up to 115 µM; further: nearly all actives have a fitted effect of over 50% in size; further: potency means the concentration at half of the fitted maximal effect
Summary of the method: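 SH-SY5Y cells (2000/well), attached overnight, incubated with compound 30 min at 37 C. Acetylthiocholine plus Thiolite Green then added for 40 min at room temperature. Thiocholine fluorescence (Ex/Em 490/520 nm) reports cellular AChE activity.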

[4] = biological target: Acetylcholinesterase (Homo sapiens) (UniProt P22303); experiment: Acetylcholinesterase (AChE) small molecule antagonists: enzyme-based qHTS assay with human liver microsomes (AID 1347399); conditions: Potency: qHTS inhibition; outcome: qHTS inhibition; series mostly up to 115 µM; further: nearly all actives have a fitted effect of over 60% in size
Summary of the method: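 Recombinant human AChE (50 mU/mL in the enzyme mix) and human liver microsomes (0.25 mg/mL final) were preincubated with compound and NADPH (0.25 mg/mL final) for 30 min at 37 C. Acetylthiocholine/DTNB was then added; thiocholine was read colorimetrically after 10 min at room temperature.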

Acetylcholinesterase (Homo sapiens), sequence (P22303 whole entry, looked up): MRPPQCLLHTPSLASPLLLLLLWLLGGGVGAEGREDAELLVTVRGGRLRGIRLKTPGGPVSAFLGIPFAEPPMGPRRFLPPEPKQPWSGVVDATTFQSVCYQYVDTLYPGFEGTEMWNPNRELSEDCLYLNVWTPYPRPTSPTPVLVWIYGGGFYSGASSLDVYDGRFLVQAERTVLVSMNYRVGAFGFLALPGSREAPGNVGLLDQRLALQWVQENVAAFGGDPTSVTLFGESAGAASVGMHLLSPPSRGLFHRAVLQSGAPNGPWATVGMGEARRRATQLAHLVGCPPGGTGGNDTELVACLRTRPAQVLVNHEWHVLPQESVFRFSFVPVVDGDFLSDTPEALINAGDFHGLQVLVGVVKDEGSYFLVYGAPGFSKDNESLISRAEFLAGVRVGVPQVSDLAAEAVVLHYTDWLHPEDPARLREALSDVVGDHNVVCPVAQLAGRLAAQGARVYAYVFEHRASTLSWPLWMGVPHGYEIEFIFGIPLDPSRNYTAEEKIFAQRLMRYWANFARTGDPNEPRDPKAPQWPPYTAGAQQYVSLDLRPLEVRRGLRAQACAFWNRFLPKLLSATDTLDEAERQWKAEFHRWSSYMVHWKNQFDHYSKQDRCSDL

SMILES	Potency [1]	Potency [2]	Potency [3]	Potency [4]	activity, negative = inhibition [1]	activity change, negative = inhibition [2]	activity change, negative = inhibition [3]	activity change, negative = inhibition [4]
CC(=O)/C=C/C1C(C)=CCC(C)C1(C)C (stereo not given)	inactive	inactive	inactive	inactive	–	–	–	–
CC(C)(CC(=O)O)C(=O)O	inactive	inactive	inactive	inactive	–	–	–	–
CC(=O)Nc1nnc(S(N)(=O)=O)s1	inactive	inactive	inactive	inactive	–	–	–	–
Cc1ccc2n[nH]nc2c1	inactive	inactive	inactive	inactive	–	–	–	–
O=C=NC1CCC(CC2CCC(N=C=O)CC2)CC1 (stereo not given)	inactive	inactive	inactive	inactive	–	–	–	–
CCN(CCCc1ccccc1)CCCc1ccccc1	inactive	inactive	inactive	inactive	–	–	–	–
CN(C)C	inactive	inactive	inactive	inactive	–	–	–	–
Nc1ccc2cc(S(=O)(=O)O)cc(O)c2c1N=Nc1ccccc1C(F)(F)F	inactive	inactive	inactive	inactive	–	–	–	–
CCCCNC(N)=O	inactive	inactive	inactive	inactive	–	–	–	–
CCOc1ccc(N=Nc2ccc(/C=C/c3ccc(N=Nc4ccc(OCC)cc4)cc3S(=O)(=O)O)c(S(=O)(=O)O)c2)cc1	inactive	inactive	inactive	inactive	–	–	–	–
C=CC(=O)Nc1cc2c(Nc3ccc(F)c(Cl)c3)ncnc2cc1OCCCN1CCOCC1	inactive	inactive	inactive	inactive	–	–	–	–
Cc1c(Cl)cccc1[N+](=O)[O-]	inactive	inactive	inactive	inactive	–	–	–	–
O=C1Nc2cc(Cl)ccc2Oc2ccccc21	inactive	inactive	inactive	inactive	–	–	–	–
CC(C)CC(=O)C1C(=O)c2ccccc2C1=O	inactive	inactive	inactive	inactive	–	–	–	–
Fc1ccccc1	inactive	inactive	inactive	inactive	–	–	–	–
C[C@@H]1NC(=O)[C@@H](N)CNC(=O)[C@H](C2CCNC(N)=N2)NC(=O)/C(=C/NC(N)=O)NC(=O)[C@H](CNC(=O)C[C@@H](N)CCCN)NC1=O (stereo not given in full)	–	–	–	–	-1.67% [at 0.435 µM]	-0.97% [at 0.435 µM]	6.12% [at 0.439 µM]	-1.43% [at 0.435 µM]
Cc1cc(C)cc(N)c1	inactive	inactive	inactive	inactive	–	–	–	–
CC(O)CN (stereo not given)	inactive	inactive	inactive	inactive	–	–	–	–
OCCNCCO	inactive	inactive	inactive	inactive	–	–	–	–
CC(C)COC(=O)c1ccccc1O	inactive	inactive	inactive	inactive	–	–	–	–

SMILES	Potency [1]	Potency [2]	Potency [3]	Potency [4]	activity, negative = inhibition [1]	activity change, negative = inhibition [2]	activity change, negative = inhibition [3]	activity change, negative = inhibition [4]
CCCCOCCOC(=O)COc1cc(Cl)c(Cl)cc1Cl	inactive	inactive	inactive	inactive	–	–	–	–
O=c1oc2c(O)c(O)cc3c(=O)oc4c(O)c(O)cc1c4c23	–	–	–	–	-4.32% [at 23.6 µM]	3.59% [at 23.6 µM]	4.39% [at 23.8 µM]	-1.34% [at 23.6 µM]
CCCCCCCCCC=O	inactive	inactive	inactive	inactive	–	–	–	–
CCCCC(CC)CN1C(=O)C2C3C=CC(C3)C2C1=O (stereo not given)	inactive	inactive	inactive	inactive	–	–	–	–
COC(=O)/C=C/c1ccccc1	inactive	inactive	inactive	inactive	–	–	–	–
CC(C)OP(=O)(CP(=O)(OC(C)C)OC(C)C)OC(C)C	inactive	inactive	inactive	inactive	–	–	–	–
Cc1ccccc1C(OCCN(C)C)c1ccccc1 (stereo not given)	inactive	inactive	inactive	inactive	–	–	–	–
C[C@H]1C[C@@H](O)CC(C)(C)C1	inactive	inactive	inactive	inactive	–	–	–	–
Oc1ccc(Cl)cc1Sc1cc(Cl)ccc1O	inactive	inactive	inactive	inactive	–	–	–	–
O=C(NOCC1CC1)c1ccc(F)c(F)c1Nc1ccc(I)cc1Cl	inactive	inactive	inactive	inactive	–	–	–	–
CCOc1cc(OCC)c(C(C)=O)cc1OCC	inactive	inactive	inactive	inactive	–	–	–	–
Cc1ccc(C)c(S(=O)(=O)O)c1	inactive	inactive	inactive	inactive	–	–	–	–
BrC1CCC(Br)C(Br)CCC(Br)C(Br)CCC1Br (stereo not given)	inactive	inactive	inactive	inactive	–	–	–	–
O=C(O)c1ccc2cc(O)ccc2c1	inactive	inactive	inactive	inactive	–	–	–	–
CCOC(=O)NNc1ccc(N(CC)CC(C)O)nn1 (stereo not given)	inactive	inactive	inactive	inactive	–	–	–	–
CCOc1ccc(NC(=O)CC(C)=O)cc1	inactive	inactive	inactive	inactive	–	–	–	–
C[C@]12CC[C@H]3[C@@H](CCC4=CC(=O)CC[C@@]43C)[C@@H]1CC[C@@H]2C(=O)CO	inactive	inactive	inactive	inactive	–	–	–	–
Oc1c(I)cc(I)c2cccnc12	inactive	inactive	inactive	inactive	–	–	–	–
CO[C@@]1(NC(=O)CSCC#N)C(=O)N2C(C(=O)O)=C(CSc3nnnn3C)CS[C@@H]21	inactive	inactive	inactive	inactive	–	–	–	–
Cc1coc2ccccc2c1=O	inactive	inactive	inactive	inactive	–	–	–	–

SMILES	Potency [1]	Potency [2]	Potency [3]	Potency [4]	activity, negative = inhibition [1]	activity change, negative = inhibition [2]	activity change, negative = inhibition [3]	activity change, negative = inhibition [4]
C=C(C)C(=O)OCCCCCC	inactive	inactive	inactive	inactive	–	–	–	–
CCC(=O)C1CC(C(C)C)CC=C1C (stereo not given)	inactive	inactive	inactive	inactive	–	–	–	–
CN1C[C@H](C(=O)N[C@]2(C)O[C@@]3(O)[C@@H]4CCCN4C(=O)[C@H](Cc4ccccc4)N3C2=O)C[C@@H]2c3cccc4[nH]cc(c34)C[C@H]21	19.5 µM (active)	30.9 µM (active)	8.71 µM (active)	inactive	–	–	–	–
CC(=O)N(CC(O)CO)c1c(I)c(C(=O)NCC(O)CO)c(I)c(C(=O)NCC(O)CO)c1I (stereo not given)	inactive	inactive	inactive	inactive	–	–	–	–
CO/N=C(\C(=O)O)c1csc(NC(=O)CCl)n1	inactive	inactive	inactive	inactive	–	–	–	–
O=C(O)C[C@H](NC(=O)OCc1ccccc1)C(=O)O	inactive	inactive	inactive	inactive	–	–	–	–
COc1ccc([C@@H]2Sc3ccccc3N(CCN(C)C)C(=O)[C@@H]2OC(C)=O)cc1	inactive	inactive	inactive	inactive	–	–	–	–
CC/C(C)=N/O	inactive	inactive	inactive	inactive	–	–	–	–
Cn1c(=O)c2c(ncn2CCO)n(C)c1=O	inactive	inactive	inactive	inactive	–	–	–	–
CCOC(OCC)OCC	inactive	inactive	inactive	inactive	–	–	–	–
COC(=O)c1ccc(C(=O)O)cc1	inactive	inactive	inactive	inactive	–	–	–	–
CC1=CC(C)C(C=O)CC1 (stereo not given)	inactive	inactive	inactive	inactive	–	–	–	–
S=c1nccc[nH]1	inactive	inactive	inactive	inactive	–	–	–	–
CN1CCC(=C2c3ccccc3C=Cc3ccccc32)CC1	inactive	inactive	inactive	inactive	–	–	–	–
Cc1ccccc1C=O	inactive	inactive	inactive	inactive	–	–	–	–
O=C1CCCCCCCCCCCCCCO1	inactive	inactive	inactive	inactive	–	–	–	–
CC(C)(C)Cl	inactive	inactive	inactive	inactive	–	–	–	–
F[Si-2](F)(F)(F)(F)F	inactive	inactive	inactive	inactive	–	–	–	–
CNC(=O)Nc1ccc(Cl)c(Cl)c1	inactive	inactive	inactive	inactive	–	–	–	–
CC(C)CC(C)(N)C#N (stereo not given)	inactive	inactive	inactive	inactive	–	–	–	–
